Source: PubChem
In the library only some 1.8% were active in any assay of this set; here they are far more common.
DENV2 CPE rescue: DENV2-induced cell death inhibition; DENV2-infected cells, cytopathic effect rescue, plate reader; CPE inhibition, % at 9.99 µM; 350,000 tested, 1.7% active; AID 651640; in the data active means CPE inhibition above about 20%, passing the limit was not always enough; inconclusive means no clear call, values can overlap the other calls; tested in BHK-21 cells;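 further: 0% = median of neutral control wells and 100% = median of positive control wells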
ERAP1 inh: blocks human ERAP1 aminopeptidase activity | recombinant ERAP1, Leu-AMC fluorescence, 60 min | inhibition, % at 10.7 µM | 340,000 tested, 0.15% active | Q9NZ08 | AID 652197;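 active means mean replicate inhibition of at least 30%, or all replicates individually reaching that 30% level; inactive means mean below 30% and not every replicate reaching it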;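 further: 0% = neutral control wells and 100% = L-leucinethiol positive control wells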
PDI turbidity: inhibitors of human protein disulfide isomerase; P07237; PDI insulin aggregation turbidity, A650, 90 min; inhibition, % at 10 µM; 350,000 tested, 0.052% active;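 active means mean inhibition across replicates of 30% or more, whatever share of single replicates reach that level; inconclusive means mean inhibition below 30% while every single replicate reaches 30%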
ERp5 block: ERp5 (human) disulfide isomerase inhibition; Q15084; ERp5 insulin aggregation, absorbance 650 nm, 90 min; inhibition, % at 9.99 µM; 350,000 tested, 0.05% active;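 active means mean replicate inhibition above about 25%, with every replicate also reaching it, limit read from the data, passing the limit was not always enough; inconclusive means only one of those two criteria met; inactive means neither criterion met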
MLL AF4-AF9 inh: blocks AF4 peptide binding to human AF9; P42568; AlphaScreen, biotin-AF4 peptide binding to FLAG-AF9; inhibition, % at 10 µM; 350,000 tested, 0.47% active;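 active means every replicate reaching a set inhibition limit, whatever the replicate mean, cut at about 25% in these data; inconclusive means mean inhibition reaches that limit but some replicates miss it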;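 further: 0% = plate neutral control median and 100% = total signal loss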
Target sequence (P42568 whole entry, looked up): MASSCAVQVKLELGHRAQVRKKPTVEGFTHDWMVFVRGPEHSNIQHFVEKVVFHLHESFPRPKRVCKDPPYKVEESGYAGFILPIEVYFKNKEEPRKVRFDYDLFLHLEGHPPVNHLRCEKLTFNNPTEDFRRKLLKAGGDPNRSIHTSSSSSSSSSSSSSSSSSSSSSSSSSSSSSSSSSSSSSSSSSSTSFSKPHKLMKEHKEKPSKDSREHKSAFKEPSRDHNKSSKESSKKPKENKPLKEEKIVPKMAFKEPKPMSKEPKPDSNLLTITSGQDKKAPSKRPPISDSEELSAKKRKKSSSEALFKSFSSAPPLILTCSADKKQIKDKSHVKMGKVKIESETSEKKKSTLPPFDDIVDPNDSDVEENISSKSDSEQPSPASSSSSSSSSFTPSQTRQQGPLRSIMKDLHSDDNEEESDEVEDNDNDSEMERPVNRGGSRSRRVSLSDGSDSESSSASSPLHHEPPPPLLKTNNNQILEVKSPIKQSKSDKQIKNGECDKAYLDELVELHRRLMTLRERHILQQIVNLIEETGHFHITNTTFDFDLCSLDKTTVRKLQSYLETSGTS
Numbers without * were called inactive; ? = inconclusive; . = not tested or not shown.

SMILES | DENV2 CPE rescue | ERAP1 inh | PDI turbidity | ERp5 block | MLL AF4-AF9 inh
Oc1ccc(Cl)cc1CNCc1ccc(F)cc1 | 23* | -7 | -1 | 6 | 1
CCCCCNCc1ccc(OCc2ccc(Cl)nc2)c(OC)c1 | 31* | -2 | -1 | 3 | 4
C=CCN1C(=O)N/C(=C/c2ccccc2OCC(=O)Nc2ccc(F)cc2)C1=O | 22* | -2 | -1 | -7 | 0
CC(C)NC(=O)N(C)C[C@@H]1OCCCC[C@@H](C)Oc2ccc(NS(=O)(=O)c3ccccc3)cc2C(=O)N([C@@H](C)CO)C[C@H]1C | -7 | -4 | . | 2 | -1
Cc1cc(C(=O)Nc2cccc3c2O[C@H](CN(C)C(=O)Nc2ccc(C(F)(F)F)cc2)[C@@H](C)CN([C@H](C)CO)C3=O)n(C)n1 | 38* | -3 | . | 0 | -13
Cc1cccc(S(=O)(=O)N2C[C@@H]3[C@H](c4ccccc42)[C@H](CO)N3C(=O)CC2CC2)c1 | ? | 0 | . | 4 | -16
Cc1cc2oc(=O)cc(Cn3ccnc3)c2cc1Cl | 26* | 2 | 3 | 1 | -1
Cc1ccc(S(=O)(=O)NNC(=O)c2cccc(O)c2)cc1 | 2 | 0 | 1 | 0 | 48*
COc1ccc(CN2CCC(C(=O)NC(c3ccc4c(c3)OCO4)c3ccccn3)CC2)cc1 (stereo unspecified) | 100* | 0 | -1 | 3 | 1
CCc1ccccc1NC(=O)Cn1cccc1C1=NC(c2ccccc2)CO1 (stereo unspecified) | . | . | -6 | . | .
CS(=O)(=O)N1CCCCN2[C@H](CO)[C@@H](c3ccc(C4=CCCC4)cc3)[C@H]2C1 | 0 | . | . | . | 28*
COc1ccc(Cl)cc1-c1cc(C(=O)N[C@H](C)c2ccccc2)[nH]n1 | 74* | 2 | 4 | 5 | -1
COc1ccccc1-c1cn(CC[C@H]2CC[C@@H](NC(=O)NC(C)C)[C@H](CO)O2)nn1 | 28* | 2 | . | 8 | -2
CCc1cc(=O)oc2c(CN3CCN(C)CC3)c(O)c(Cl)cc12 | . | . | 1 | . | .
CCOC(=O)C1=C(CS(=O)(=O)c2ccccc2)NC(=O)NC1c1ccc(OC)c(OC)c1 (stereo unspecified) | 0 | . | -2 | 5 | 5
COc1ccc(S(=O)(=O)Nc2ccc3c(c2)C(=O)N([C@H](C)CO)C[C@@H](C)[C@@H](CN(C)S(=O)(=O)c2ccccc2)O3)cc1 | 5 | -1 | . | -1 | 2
CCn1nc(NC(C)=O)c2cc3cccc(C)c3nc21 | 8 | 75* | -13 | 0 | -7
Cc1cc(Br)ccc1NC(=O)CN(C)C(=O)Cn1c(=O)cnc2ccccc21 | 0 | 38* | 5 | -2 | 1
COc1cccc(S(=O)(=O)N(C)C[C@@H]2Oc3cc(C4=CCCCC4)ccc3S(=O)(=O)N([C@@H](C)CO)C[C@@H]2C)c1 | -2 | . | . | -9 | 5
CCC(=O)N1[C@H](CO)[C@@H](c2ccc(-c3ccccc3OC)cc2)C12CN(C(C)=O)C2 | 15 | 1 | . | 0 | -1
O=C(C[C@H]1C[C@@H]2c3cc(NC(=O)CC4CC4)ccc3O[C@@H]2[C@H](CO)O1)NCc1ccncc1 | 4 | -2 | . | -8 | -5
C/C=C/c1ccc([C@@H]2[C@@H](CO)N3C(=O)CN(Cc4ccccc4)C[C@H]23)cc1 | 25* | -2 | . | 1 | 3
COc1ccc(CNC(=O)C[C@@H]2C=C[C@@H](NC(=O)c3ccc4c(c3)OCO4)[C@H](CO)O2)cc1 | 44* | 2 | . | -3 | -4
COc1ccc(NC(=O)Nc2ccc3c(c2)C(=O)N([C@@H](C)CO)C[C@@H](C)[C@@H](CN(C)S(=O)(=O)c2ccc(Cl)cc2)OCCCC[C@@H](C)O3)cc1 | 4 | 0 | . | 3 | -1
CCOC(=O)C1(Cc2ccccc2C)CCCN(C(=O)c2ccccn2)C1 (stereo unspecified) | 0 | 25 | -2 | -10 | -2
SMILES | DENV2 CPE rescue | ERAP1 inh | PDI turbidity | ERp5 block | MLL AF4-AF9 inh
CC(C)NC(=O)Nc1ccc2c(c1)CC(=O)N([C@@H](C)CO)C[C@@H](C)[C@H](CN(C)C)O2 | 0 | 2 | . | 0 | -2
CCCCCCOC(=O)c1ccc(N)cc1 | -1 | -1 | 0 | 0 | 4
Cc1ccc(CNC(=O)OC2CC3CC2[C@H]2CCCCN2C3=O)cc1 (stereo partly specified) | -1 | 1 | . | 4 | -2
CNC[C@@H]1Oc2cc(C#Cc3cccnc3)ccc2S(=O)(=O)N([C@@H](C)CO)C[C@H]1C | -1 | 1 | . | -1 | 1
O=C(Cc1ccc(S(=O)(=O)N2CCOCC2)s1)Nc1ccccc1Br | 8 | -2 | -9 | 3 | -1
COc1cccc(S(=O)(=O)N2CC[C@@H]3[C@@H](CO)Nc4ccc(-c5ccc(C#N)cc5)cc4[C@@H]32)c1 | 17 | . | . | . | .
COc1cc(OC)cc(C(=O)NCc2ccc3c(c2)OCO3)c1 | 29* | 0 | -27 | 2 | 0
CC(C)NC(=O)N(C)C[C@H]1OCCCC[C@H](C)Oc2ccc(N(C)C)cc2C(=O)N([C@H](C)CO)C[C@@H]1C | -1 | 2 | . | 2 | 3
CC(C)NC(=O)N(C)C[C@@H]1Oc2ccc(NC(=O)CCCN(C)C)cc2C(=O)N([C@H](C)CO)C[C@H]1C | -2 | -4 | . | 3 | -3
CC(=O)Nc1ccc2c(c1)C(=O)N(C)[C@@H]1CC[C@@H](CC(=O)NCC3CC3)O[C@@H]1CO2 | 6 | 1 | . | 8 | -2
C[C@@H]1CCCCO[C@H](CN(C)S(=O)(=O)c2ccc(F)cc2)[C@@H](C)CN([C@@H](C)CO)C(=O)c2cc(NC(=O)Nc3ccc(C(F)(F)F)cc3)ccc2O1 | 9 | -4 | . | 2 | -5
CC(C)NC(=O)N(C)C[C@@H]1Oc2ccc(NS(=O)(=O)c3ccc(Cl)cc3)cc2CC(=O)N([C@@H](C)CO)C[C@@H]1C | ? | 1 | . | 3 | 36*
C[C@@H]1CN([C@@H](C)CO)C(=O)c2cc(Br)cnc2O[C@@H]1CN(C)C(=O)c1ccccc1 | 4 | -2 | . | . | -2
Cc1ccc(C(=O)NCC(=O)Nc2ccc(S(=O)(=O)Nc3cc(C)nc(C)n3)cc2)cc1 | 56* | 1 | 5 | 5 | -3
CC(C)CN(C(=O)COC(=O)c1cc(=O)[nH]c2ccccc12)c1c(N)n(Cc2ccccc2)c(=O)[nH]c1=O | 16 | 1 | 0 | 3 | -4
CCCN1CCN(CCCNC(=O)c2cc3c(s2)-c2ccccc2OC3)CC1 | 6 | 18 | 0 | -3 | 6
